Each structure is given as a SMILES string. Several values for one entry are separate records, joined by “and”; a condition that tells them apart may be missing. Equal values may be shown once. Results filed as inconclusive are left out. A structure can be active in one record and inactive in another. Activity calls are given as the source filed them. Calls follow the shape of the dose curve; as a rule, active = well fitted curve in the direction sought with a large enough effect in the repeat runs; inconclusive = weak or mixed curves; inactive = no such curve, though single readings can be large; an effect the other way counts as inactive or inconclusive.

For experiment [1], the target named is Cytochrome P450 2C19 (Homo sapiens) (UniProt P33261). Nature of the experiment: Cytochrome P450 Family 2 Subfamily C Member 19 (CYP2C19) small molecule antagonists: luciferase reporter qHTS assay (AID 1671197). Also: nearly all actives have a fitted effect of over 65% in size. The essentials:
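Enzyme-substrate mix with proluciferin substrate (P450-Glo CYP2C19 system) preincubated with compounds 10 min at room temperature; NADPH regeneration solution added, 37C for 1 h; detection reagent stops reaction, luminescence read after 20 min. Ketoconazole positive control.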

In experiment [2] the target is Cytochrome P450 2C9 (Homo sapiens) (UniProt P11712). The experiment in a line: Cytochrome P450 Family 2 Subfamily C Member 9 (CYP2C9) small molecule antagonists: luciferase reporter qHTS assay (AID 1671198). Also: nearly all actives have a fitted effect of over 50% in size. The essentials:
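CYP2C9 activity was measured with a P450-Glo proluciferin substrate. Enzyme–substrate mix was held with compound for 10 min at room temperature, then NADPH regeneration solution was added for 1 h at 37C. Luciferin product was read as luminescence.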

Experiment [3] concerns the target Cytochrome P450 1A2 (Homo sapiens) (UniProt P05177). The experiment in a line: Cytochrome P450 Family 1 Subfamily A Member 2 (CYP1A2) small molecule antagonists: luciferase reporter qHTS assay (AID 1671199). Also: nearly all actives have a fitted effect of over 50% in size. The method, boiled down:
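Enzymatic CYP1A2 assay, human, luminescent: 10 min compound–enzyme–substrate preincubation, 1 h NADPH-dependent turnover, 20 min detection step, room temperature throughout. Reduced light indicates lower CYP1A2 activity.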

The target of experiment [4] is Voltage-gated inwardly rectifying potassium channel KCNH2 (Homo sapiens) (UniProt Q12809). Nature of the experiment: Human Ether-a-go-go-Related Gene (hERG) channel small molecule antagonists: fluorescence cell-based qHTS assay (AID 1671200). Also: nearly all actives have a fitted effect of over 50% in size. The method, boiled down: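 Channel function was assessed by thallium flux. Cells seeded the previous day and kept at 37 C took up FluxOR II dye over 1 h in the dark at room temperature, then sat another 10 min before stimulation.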

The target of experiment [5] is Cytochrome P450 3A4 (Homo sapiens) (UniProt P08684). Nature of the experiment: Cytochrome P450 Family 3 Subfamily A Member 4 (CYP3A4) small molecule antagonists: luciferase reporter qHTS assay (AID 1671201). Also: nearly all actives have a fitted effect of over 50% in size. The method, boiled down: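 Compounds in DMSO were pin-transferred onto CYP3A4 enzyme-substrate mix and held 10 min at room temperature. NADPH regenerating solution started the reaction for 1 h; luciferin detection reagent stopped it, and luminescence was read after 20 min.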
Potency is read from the fitted curve at half-maximal effect.

Chain of Cytochrome P450 1A2 (Homo sapiens) (P05177 whole entry, looked up): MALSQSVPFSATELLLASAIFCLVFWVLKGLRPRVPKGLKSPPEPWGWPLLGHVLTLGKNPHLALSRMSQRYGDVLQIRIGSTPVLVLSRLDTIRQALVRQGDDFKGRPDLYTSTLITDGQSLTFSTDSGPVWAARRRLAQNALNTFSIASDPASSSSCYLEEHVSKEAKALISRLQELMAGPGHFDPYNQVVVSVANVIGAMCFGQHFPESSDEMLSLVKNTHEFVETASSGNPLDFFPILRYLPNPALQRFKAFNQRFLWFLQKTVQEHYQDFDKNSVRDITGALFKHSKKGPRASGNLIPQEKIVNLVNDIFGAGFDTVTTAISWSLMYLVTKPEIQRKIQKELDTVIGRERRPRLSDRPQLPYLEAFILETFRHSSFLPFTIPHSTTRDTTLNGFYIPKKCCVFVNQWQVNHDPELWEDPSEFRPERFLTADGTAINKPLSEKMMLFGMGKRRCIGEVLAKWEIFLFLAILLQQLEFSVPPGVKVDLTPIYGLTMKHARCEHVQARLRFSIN
Chain of Cytochrome P450 2C19 (Homo sapiens) (P33261 whole entry, looked up): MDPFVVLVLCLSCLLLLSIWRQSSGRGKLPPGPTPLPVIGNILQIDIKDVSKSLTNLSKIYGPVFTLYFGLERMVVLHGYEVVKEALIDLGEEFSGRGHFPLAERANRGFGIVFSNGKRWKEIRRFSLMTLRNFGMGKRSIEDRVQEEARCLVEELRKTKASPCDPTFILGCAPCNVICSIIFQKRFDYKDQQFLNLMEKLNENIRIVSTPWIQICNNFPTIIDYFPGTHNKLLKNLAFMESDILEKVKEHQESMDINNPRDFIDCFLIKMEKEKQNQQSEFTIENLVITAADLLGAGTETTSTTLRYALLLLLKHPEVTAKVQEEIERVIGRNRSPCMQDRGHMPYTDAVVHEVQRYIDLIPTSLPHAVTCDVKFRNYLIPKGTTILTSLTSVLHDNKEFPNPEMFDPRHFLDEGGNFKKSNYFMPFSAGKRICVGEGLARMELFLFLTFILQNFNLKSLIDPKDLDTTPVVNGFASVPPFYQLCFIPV
Chain of Cytochrome P450 2C9 (Homo sapiens) (P11712 whole entry, looked up): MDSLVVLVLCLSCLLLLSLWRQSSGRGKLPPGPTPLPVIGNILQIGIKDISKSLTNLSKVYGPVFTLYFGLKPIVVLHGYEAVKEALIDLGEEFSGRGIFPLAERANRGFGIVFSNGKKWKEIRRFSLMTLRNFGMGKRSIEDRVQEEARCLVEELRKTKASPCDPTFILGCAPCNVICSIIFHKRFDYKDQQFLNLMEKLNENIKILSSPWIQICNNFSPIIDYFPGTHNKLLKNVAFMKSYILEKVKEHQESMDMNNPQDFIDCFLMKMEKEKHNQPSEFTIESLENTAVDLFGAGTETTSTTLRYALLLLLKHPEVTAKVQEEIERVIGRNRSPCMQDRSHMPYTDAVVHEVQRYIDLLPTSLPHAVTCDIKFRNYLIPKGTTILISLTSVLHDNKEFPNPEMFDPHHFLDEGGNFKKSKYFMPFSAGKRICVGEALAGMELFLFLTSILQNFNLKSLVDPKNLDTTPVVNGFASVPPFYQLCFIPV
Chain of Voltage-gated inwardly rectifying potassium channel KCNH2 (Homo sapiens) (Q12809 whole entry, looked up): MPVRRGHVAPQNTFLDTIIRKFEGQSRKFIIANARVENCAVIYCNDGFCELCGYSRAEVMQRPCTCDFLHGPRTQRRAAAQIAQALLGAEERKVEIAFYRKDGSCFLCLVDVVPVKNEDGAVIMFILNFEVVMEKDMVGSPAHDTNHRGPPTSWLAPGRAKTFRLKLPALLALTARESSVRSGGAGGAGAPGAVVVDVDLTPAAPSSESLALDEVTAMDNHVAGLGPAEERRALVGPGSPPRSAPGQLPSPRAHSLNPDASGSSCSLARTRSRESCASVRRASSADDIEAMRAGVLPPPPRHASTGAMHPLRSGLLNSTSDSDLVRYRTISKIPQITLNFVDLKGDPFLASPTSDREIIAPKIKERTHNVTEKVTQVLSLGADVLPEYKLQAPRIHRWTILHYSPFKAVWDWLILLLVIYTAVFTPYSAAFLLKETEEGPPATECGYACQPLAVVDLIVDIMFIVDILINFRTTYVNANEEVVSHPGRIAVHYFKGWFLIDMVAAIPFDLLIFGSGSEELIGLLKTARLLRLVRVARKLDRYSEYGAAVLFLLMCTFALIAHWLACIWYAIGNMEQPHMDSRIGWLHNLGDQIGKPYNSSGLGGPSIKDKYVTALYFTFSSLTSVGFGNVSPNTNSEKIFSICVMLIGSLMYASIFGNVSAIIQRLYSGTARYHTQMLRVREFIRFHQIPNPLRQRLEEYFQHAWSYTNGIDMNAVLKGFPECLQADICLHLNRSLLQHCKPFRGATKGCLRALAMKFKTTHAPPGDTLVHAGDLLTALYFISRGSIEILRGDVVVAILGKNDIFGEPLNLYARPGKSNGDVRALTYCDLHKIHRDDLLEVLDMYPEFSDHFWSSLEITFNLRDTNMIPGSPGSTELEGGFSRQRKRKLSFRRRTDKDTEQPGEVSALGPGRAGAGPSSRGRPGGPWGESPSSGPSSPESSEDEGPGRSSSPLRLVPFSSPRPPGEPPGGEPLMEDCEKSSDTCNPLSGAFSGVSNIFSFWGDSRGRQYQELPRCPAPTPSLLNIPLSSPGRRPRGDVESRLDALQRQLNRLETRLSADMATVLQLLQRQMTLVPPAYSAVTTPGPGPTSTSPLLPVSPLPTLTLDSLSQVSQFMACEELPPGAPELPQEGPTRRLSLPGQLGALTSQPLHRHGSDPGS
Chain of Cytochrome P450 3A4 (Homo sapiens) (P08684 whole entry, looked up): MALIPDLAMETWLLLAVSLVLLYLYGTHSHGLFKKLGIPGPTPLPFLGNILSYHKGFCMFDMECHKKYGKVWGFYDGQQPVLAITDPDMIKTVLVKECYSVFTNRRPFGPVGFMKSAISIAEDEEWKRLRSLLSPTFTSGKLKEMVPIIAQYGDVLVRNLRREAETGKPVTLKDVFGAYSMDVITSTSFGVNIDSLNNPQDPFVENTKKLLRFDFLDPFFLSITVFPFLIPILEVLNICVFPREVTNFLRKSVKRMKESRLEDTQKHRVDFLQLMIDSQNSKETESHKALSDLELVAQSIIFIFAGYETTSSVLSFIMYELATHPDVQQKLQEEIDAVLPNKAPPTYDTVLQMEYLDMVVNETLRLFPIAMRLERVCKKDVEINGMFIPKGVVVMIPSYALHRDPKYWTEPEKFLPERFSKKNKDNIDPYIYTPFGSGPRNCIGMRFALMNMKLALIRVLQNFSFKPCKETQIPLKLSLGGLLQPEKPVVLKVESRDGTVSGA

As for `c1cc(C(c2ccc(OCC3CO3)cc2)c2ccc(OCC3CO3)cc2)ccc1OCC1CO1` (stereo unspecified), the Potency in experiment [1] was 56.4 µM (active); in experiment [2] it was 20 µM (active); in experiment [5] it was 7.96 µM (active). Besides, the Potency entry in experiment [3] and in experiment [4] was “inactive” each time.

`Cc1cc(C2CCCCC2)n(O)c(=O)c1`: the Potency entry in experiment [1], in experiment [2], in experiment [3] and in experiment [4] was “inactive” in each case.

For the compound `Cc1cc(N)c(S(=O)(=O)O)cc1Cl`, the Potency entry in experiment [1], in experiment [3], in experiment [4] and in experiment [5] was “inactive” in each case. For the same compound, in experiment [2], the Potency is 28.6 µM (active).

Consider `CSc1ccc(/C=C2/C(C)=C(CC(=O)O)c3cc(F)ccc32)cc1`, for which the Potency in experiment [1] is 17.4 µM (active); in experiment [2], 24.5 µM (active); in experiment [3], 15.5 µM (active). The Potency result in experiment [4] and in experiment [5] was “inactive” in each case.

In the case of `O=Cc1cc(O)ccc1Br`, the figures for the Potency in experiment [1], in experiment [2] and in experiment [3] were 36.1 µM (active), 45.4 µM (active) and 36.1 µM (active), respectively. The Potency result in experiment [4] and in experiment [5] was “inactive” each time.

Consider `COc1c(C)c2c(c(O)c1C/C=C(\C)CCC(=O)O)C(=O)OC2`, for which the Potency result in experiment [1], in experiment [2], in experiment [3], in experiment [4] and in experiment [5] was “inactive” each time.

Take `CN(C)c1ccc(C2(c3ccc(N(C)C)cc3)OC(=O)c3cc(N(C)C)ccc32)cc1`: the Potency in experiment [1] is 1.41 µM (active); in experiment [2], 3.16 µM (active); in experiment [5] it was 2 µM (active). Also, the Potency entry in experiment [3] and in experiment [4] was “inactive” each time.

On to `CCCC1O[C@@H]2C[C@H]3[C@@H]4CCC5=CC(=O)C=C[C@]5(C)[C@H]4[C@@H](O)C[C@]3(C)[C@]2(C(=O)CO)O1` (stereo partly specified), for which the Potency in experiment [1] was 39.9 µM (active) and inactive; in experiment [2] it was 39.9 µM (active) and 35.6 µM (active). Further, the Potency result in experiment [3] and in experiment [4] was “inactive” in each case.

As to `Cc1cc(CCN2CCN(c3nsc4ccccc34)CC2)cc2c1NC(=O)CC2(C)C`, the Potency in experiment [1] is 71 µM (active); in experiment [2] it was 39.9 µM (active); in experiment [3], 35.6 µM (active); in experiment [4] it was 21.9 µM (active); in experiment [5], 17.8 µM (active).

As for `OCCCCCCCCCCCCBr`, the Potency entry in experiment [1], in experiment [2] and in experiment [4] was “inactive” throughout. Also, the Potency in experiment [3] is 40.5 µM (active).

For `Oc1ccc(Cl)cc1Sc1cc(Cl)ccc1O`, the Potency is 1.26 µM (active) and 1.55 µM (active) in experiment [1]; 10 µM (active) and 7.76 µM (active) in experiment [2]; 35.5 µM (active) and 27.5 µM (active) in experiment [3]. For the same compound, the Potency entry in experiment [4] was “inactive”.

Consider `O=C1CCCc2c1cc1ccc3cccc4ccc2c1c34`, for which the Potency in experiment [1] was 18.1 µM (active); in experiment [2], 5.71 µM (active); in experiment [3], 0.321 µM (active); in experiment [5] it was 9.05 µM (active). In experiment [4], the Potency result was “inactive”.

Regarding `Nc1ccc2c3c(cccc13)-c1ccccc1-2`, the Potency is 18 µM (active) in experiment [1], 32.1 µM (active) in experiment [2], 0.128 µM (active) in experiment [3] and 18 µM (active) in experiment [5]. In experiment [4], the Potency result was “inactive”.

For the compound `O=C(Nc1cccc(C(F)(F)F)c1)c1cc(Br)cc(Br)c1O`, the Potency in experiment [1] is 56.4 µM (active); in experiment [2] it was 14.2 µM (active); in experiment [3], 56.4 µM (active); in experiment [5] it was 22.4 µM (active). Also, in experiment [4], the Potency result was “inactive”.

`Cc1[nH]cnc1C[C@H]1CCc2c(C)c3ccccc3n2C1=O`: the Potency was 1.95 µM (active) in experiment [1], 0.49 µM (active) in experiment [2], 1.74 µM (active) in experiment [3] and 5.36 µM (active) in experiment [4].

As to `COC(=O)C1=C(C)NC(C)=C(C(=O)OCCc2ccc(N3CCN(C(c4ccccc4)c4ccccc4)CC3)cc2)C1c1cccc([N+](=O)[O-])c1` (stereo unspecified), the Potency was 7.76 µM (active) in experiment [1], 0.436 µM (active) in experiment [2] and 14.4 µM (active) in experiment [3]. Further, the Potency entry in experiment [4] was “inactive”.

Consider `N=C1C=CC(=C(c2ccc(N)cc2)c2ccc(N)cc2)C=C1`, for which the Potency in experiment [1] was 39.9 µM (active); in experiment [2], 39.9 µM (active); in experiment [3], 35.6 µM (active); in experiment [5], 12.6 µM (active). For the same compound, in experiment [4], the Potency entry is “inactive”.

For the compound `NC(=O)NS(=O)(=O)c1ccc(N)cc1`, the Potency result in experiment [1], in experiment [2], in experiment [3], in experiment [4] and in experiment [5] was “inactive” throughout.

For the compound `NC(=O)N1C(=O)C(C(=O)c2cc(Cl)cs2)c2cc(F)c(Cl)cc21` (stereo unspecified), the results for the Potency in experiment [1], in experiment [2] and in experiment [3] were 79.6 µM (active), 6.33 µM (active) and 17.8 µM (active), respectively. In experiment [4], the Potency result is “inactive”.

Consider `CCOC(=O)c1nc(C(Cl)(Cl)Cl)n(-c2ccc(Cl)cc2Cl)n1`, for which the Potency in experiment [1] was 5.03 µM (active); in experiment [2], 3.17 µM (active); in experiment [4], 49 µM (active). Besides, the Potency result in experiment [3] and in experiment [5] was “inactive” in each case.

Regarding `Nc1c(Cl)cc(Cl)cc1Cl`, the Potency result in experiment [1], in experiment [2] and in experiment [4] was “inactive” each time. Further, the Potency in experiment [3] is 15.7 µM (active).

As for `Cc1cc2c(cc1C(F)(F)F)N(C(=O)Nc1ccc(Oc3cccnc3C)nc1)CC2`, the Potency was 28.7 µM (active) in experiment [1], 11.4 µM (active) in experiment [2], 72.1 µM (active) in experiment [3] and 20.3 µM (active) in experiment [5]. For the same compound, the Potency result in experiment [4] is “inactive”.

`CCCCCCCCCCCCCCCCCC[N+](C)(C)Cc1ccccc1`: the Potency in experiment [1] is 56.9 µM (active); in experiment [2], 40.3 µM (active); in experiment [3], 80.4 µM (active); in experiment [4], 2.78 µM (active); in experiment [5] it was 40.3 µM (active).

Consider `Cc1ccc2oc(CN(Cc3ccccc3)C(=O)Nc3c(F)cc(F)cc3F)c(-c3ccc(Cl)cc3)c2c1`, for which the Potency in experiment [1] was 10.9 µM (active); in experiment [2], 4.34 µM (active); in experiment [3] it was 54.6 µM (active); in experiment [5] it was 2.44 µM (active). Moreover, the Potency entry in experiment [4] was “inactive”.

`OCc1c[nH]c2ccccc12`: the Potency in experiment [1] was 2.52 µM (active); in experiment [2] it was 7.52 µM (active); in experiment [3], 29.1 µM (active). Moreover, the Potency result in experiment [4] is “inactive”.

On to `Oc1cc2ccccc2c2ccccc12`, for which the Potency is 1.12 µM (active) in experiment [1], 5.03 µM (active) in experiment [2], 0.0502 µM (active) in experiment [3] and 6.33 µM (active) in experiment [5]. In addition, the Potency result in experiment [4] was “inactive”.
